Test results reported in PubChem BioAssay (NCATS).
Records with an inconclusive call do not appear. Activity calls are given as the source filed them. Unless noted, calls come from the whole dose curve; as a rule, active = well fitted curve in the direction sought with a large enough effect; inconclusive = small, poorly fitted or top-dose-only effect, or another doubt; inactive = no such curve, though single readings can be large; an effect the other way counts as inactive or inconclusive.

Legend:
[1] = Cell Viability - BJ (AID 421; calls by dose curve;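 note: potency is the fitted concentration of half-maximal effect; cells exposed to compound for 40 hours at 37 °C before readout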); conditions: BJ fibroblast viability, qHTS
In short: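 Cytotoxicity as drop in intracellular ATP (CellTiter-Glo, 20 min RT) after 40 hr compound exposure of BJ fibroblasts at 37 °C. Titrations scaled between DMSO and 100 uM tamoxifen, Hill-fitted for AC50.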

[2] = Cell Viability - Jurkat (AID 426;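 active = dose-dependent loss of cell ATP signal giving a full or clear fitted curve, ranked by lower potency value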;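 note: potency is the fitted concentration of half-maximal effect; cells exposed to compound for 40 hours at 37 °C before ATP read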); conditions: qHTS
In short: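 Luminescent ATP read-out (CellTiter-Glo, 20 min at room temperature) after 40 hr compound exposure at 37 °C of Jurkat E6-1 cells, 5000/well. Decreased ATP taken as cytotoxicity; AC50 from standard Hill equation.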

[3] = Cell Viability - Hek293 (AID 427;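 active = compounds whose dose-response curve shows a full or clear partial loss of cell viability, called from curve shape rather than a numeric limit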;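 note: potency is the fitted concentration of half-maximal effect; cells exposed to compound for 40 hours at 37 °C before reading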); conditions: qHTS
In short: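 Luminescent ATP content (CellTiter-Glo, 20 min at room temperature) was measured after a 40 hr, 37 °C compound exposure of HEK293 cells. AC50 values came from Hill-equation fits of qHTS concentration-response data normalized to DMSO and 100 uM tamoxifen.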

[4] = Cell Viability - SK-N-SH (AID 435; calls by dose curve;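 note: potency is the fitted concentration of half-maximal effect; compound exposure lasted 40 h at 37 °C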); conditions: SK-N-SH neuroblastoma cell viability qHTS
In short: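 SK-N-SH human neuroblastoma cells (1500/well) were exposed to compounds in complete medium for 40 h at 37 °C, and intracellular ATP was then measured by CellTiter-Glo luminescence. AC50 was taken from Hill fits, normalized to DMSO and 100 uM tamoxifen.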

[5] = Cellular Toxicity (caspase-3) Jurkat (AID 655); conditions: Jurkat caspase-3 activation, luminescence; caspase-3 activation: at 92.2 µM (top of the series), DMSO = 0%, tamoxifen = 100%;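 note: cells exposed to compound for 16 h at 37 °C before reading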
In short: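 Jurkat cells (5000/well) in complete medium were treated with compounds for 16 hr at 37 °C, then Caspase-Glo 3/7 luminescence was read after 20 min at room temperature. Data normalized to DMSO (basal) and 100 uM tamoxifen (100%); AC50 from Hill fit.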

[6] = Cellular Toxicity (caspase-3) SHSY5Y (AID 657); conditions: SH-SY5Y caspase-3 activation, DMSO zero, 10 µM staurosporine = 100%; series mostly up to 91.7 µM
In short: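 SH-SY5Y human neuroblastoma cells (1500/well) were treated with compounds for 16 h at 37 °C, then Caspase-Glo 3/7 luminescence was read after 1 h at room temperature. Data normalized to DMSO and 10 uM staurosporine; AC50 from Hill fits.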

[7] = Cellular Toxicity (caspase-3) BJ (AID 658); conditions: BJ fibroblasts, luminescence, normalized: DMSO 0%, staurosporine 100%; series mostly up to 91.7 µM
In short: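 qHTS, BJ fibroblasts, 1000 cells/well; 5 hr preincubation, 16 hr compound, 37 °C; Caspase-Glo 3/7 reagent, 1 hr RT; luminescence. DMSO = 0%, 10 uM staurosporine = 100%. Hill-equation AC50.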

[8] = Cellular Toxicity (caspase-3) N2a (AID 665); conditions: N2a cells, luminescence, normalized: DMSO 0%, 10 µM staurosporine 100%; series mostly up to 92.2 µM;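 note: compound exposure lasted 16 h at 37 °C before readout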
In short: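 Luminescent Caspase-Glo 3/7 readout in N2a mouse neuroblastoma cells after 16 h compound exposure at 37 °C. Signal scaled to DMSO (basal) and 10 uM staurosporine (100%). Concentration-response fitted with Hill equation for AC50.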

[9] = Cellular Toxicity (caspase-3) Renal Proximal Tubule (AID 667); conditions: renal proximal tubule cells; series mostly up to 91.7 µM;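 note: cells exposed to compound for 16 hours at 37 °C before detection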
In short: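 Primary rat proximal tubule cells, 1000/well, 5 h plating at 37 °C, then compound 16 h at 37 °C. Caspase-Glo 3/7 reagent, 1 h RT, luminescence. Normalized to DMSO (basal) and 10 uM staurosporine (100%); Hill-fit AC50.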

[10] = MultiTox-Fluor Cytotoxicity Assay - LYMP1-001 - Dead Cells (AID 946); conditions: LYMP1-001 lymphoblastoid cells, dead-cell protease fluorescence; series mostly up to 92.2 µM
In short: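 Cytotoxicity as increased dead-cell protease fluorescence (bis-AAF-R110, 485/520 nm), read 60 min after MultiTox-Fluor reagent. Human lymphoblastoid line exposed 16 h; Hill-fitted AC50, with DMSO as 0% and 15 uM tetraoctylammonium bromide as 100%.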

[11] = Cell Viability - LYMP1-002 - Assay at 16 hr (AID 948); conditions: LYMP1-002 lymphoblastoid cell viability; series mostly up to 92.2 µM;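 note: 0% = DMSO alone and full effect = 92 µM tetraoctylammonium bromide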
In short: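 Human lymphoblastoid cells (LYMP1-002), 2500/well, were preincubated 5 hr at 37 C, then exposed to compounds for 16 hr at 37 C in complete medium. Cellular ATP was read by CellTiter-Glo luminescence after 30 min at room temperature; AC50 from Hill fits.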

[12] = MultiTox-Fluor Cytotoxicity Assay - LYMP1-003 - Dead Cells (AID 961); conditions: LYMP1-003 lymphoblastoid cells, dead-cell protease fluorescence; series mostly up to 92.2 µM; note: nearly all actives have a fitted effect of over 70% in size
In short: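 Dead-cell protease release, detected as bis-AAF-R110 fluorescence at 485/520 nm, was measured in LYMP1-003 cells after 16 h compound treatment at 37 C. AC50 values came from Hill-modeled qHTS curves normalized to DMSO (0%) and 15 uM tetraoctylammonium bromide (100%).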

[13] = Cell Viability - LYMP1-003 - Assay at 24 hr (AID 963); conditions: LYMP1-003 lymphoblastoid cell viability; series mostly up to 92.2 µM;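 note: plate controls were DMSO only for no effect and tetraoctylammonium bromide positive control for full effect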
In short: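 CellTiter-Glo luminescence (intracellular ATP) read after 24 hr, 37 C compound exposure of 2500 LYMP1-003 human lymphoblastoid cells/well in complete medium; qHTS concentration series; AC50 via standard Hill equation.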

[14] = Cell Viability - LYMP2-013 (AID 970); conditions: LYMP2-013 lymphoblastoid cells viability; series mostly up to 92.2 µM;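 note: 0% = DMSO only and full inhibition = tetraoctylammonium bromide control; nearly all actives have a fitted effect of over 55% in size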
In short: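 CellTiter-Glo luminescence (cellular ATP) read after 30 min at RT. Cells: human lymphoblastoid line, 2500/well, 24 hr compound exposure at 37 C. Tetraoctylammonium bromide positive control; AC50 via standard Hill fit of qHTS titrations.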

[15] = Cell Viability - LYMP2-016 (AID 984); conditions: LYMP2-016 lymphoblastoid cell viability, qHTS; series mostly up to 92.2 µM;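 note: cells exposed to compound for 24 hours at 37 °C; % is set by controls: 0 for no effect and ±100 for the full control effect; nearly all actives have a fitted effect of over 55% in size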
In short: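 Human lymphoblastoid cells (LYMP2-016), 2500/well in complete medium, preincubated 5 hr at 37 C, then compound-treated 24 hr at 37 C. Intracellular ATP read by CellTiter-Glo luminescence after 30 min at room temperature; AC50 from Hill-equation concentration-response fits.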

[16] = Cell Viability - LYMP1-002 - Assay at 24 hr (AID 993); conditions: LYMP1-002 lymphoblastoid cells viability; series mostly up to 92.2 µM; note: % is set by controls: 0 for no effect and ±100 for the full control effect
In short: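 CellTiter-Glo luminescence (intracellular ATP) after 24 h compound exposure, 37 C, in LYMP1-002 human lymphoblastoid cells; decreased ATP taken as cytotoxicity. AC50 from standard Hill fit of concentration-response curves.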

[17] = qHTS Assay for Identification of Small Molecule Inducers of Hypoxia Response (AID 2120; active = well fitted curve in the direction sought with a large enough effect in the signal ratio, with a control signal flat, not every such curve was filed as active; the % refers to the signal ratio; note: 0% is about no effect); conditions: hypoxia response reporter cells, beta-lactamase ratio readout; series mostly up to 104 µM
In short: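 Read-out: CCF4 FRET emission ratio 460nm/530nm (excitation 405nm), converted to %Activity, with AC50 fitted across a compound titration. ME-180 cells carried an HRE-driven beta-lactamase reporter; compound exposure 17 h, 37 degrees C.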

[18] = target: Peroxisome proliferator-activated receptor alpha (Homo sapiens) (UniProt Q07869); assay: qHTS assay for small molecule agonists of the peroxisome proliferator-activated receptor alpha (PPARalpha) signaling pathway (AID 651778); conditions: PathHunter PPARalpha complementation, chemiluminescence, 6 h; stronger effect = higher value; note: % of control where 0% means no effect
In short: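 Enzyme-fragment complementation assay in which ligand-bound PPARalpha translocates and forms an active enzyme that generates chemiluminescence. Cells were plated overnight, exposed to compound for 6 hr at 37 C, and then given detection reagent for 60 min at room temperature.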

[19] = qHTS assay for cell viability of HEK293 cells (AID 743288); conditions: ATP luminescence (CellTiter-Glo), 18 h, stronger effect = lower value; note: % is set by controls: 0 for no effect and ±100 for the full control effect; nearly all actives have a fitted effect of over 50% in size
In short: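 After 18 h compound exposure at 37 C, parental HEK293 cells (2,000/well) are lysed with CellTiter-Glo and luminescence is read following 30 min at room temperature.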

[20] = qHTS assay for cell viability of the p53RE-bla HCT-116 cell line (AID 743292); conditions: p53RE-bla HCT-116 viability, ATP luminescence, 16 h; series mostly up to 95 µM; note: % is set by controls: 0 for no effect and ±100 for the full control effect; nearly all actives have a fitted effect of over 55% in size
In short: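 Luminescent ATP quantitation (CellTiter-Glo) served as the viability read-out; reagent was added after 16 h compound exposure at 37 C and read after 30 min at room temperature. Cells: p53RE-bla HCT-116, 4,000 per well.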

Chain of Peroxisome proliferator-activated receptor alpha (Homo sapiens) (Q07869 whole entry, looked up, the tested form may be a part): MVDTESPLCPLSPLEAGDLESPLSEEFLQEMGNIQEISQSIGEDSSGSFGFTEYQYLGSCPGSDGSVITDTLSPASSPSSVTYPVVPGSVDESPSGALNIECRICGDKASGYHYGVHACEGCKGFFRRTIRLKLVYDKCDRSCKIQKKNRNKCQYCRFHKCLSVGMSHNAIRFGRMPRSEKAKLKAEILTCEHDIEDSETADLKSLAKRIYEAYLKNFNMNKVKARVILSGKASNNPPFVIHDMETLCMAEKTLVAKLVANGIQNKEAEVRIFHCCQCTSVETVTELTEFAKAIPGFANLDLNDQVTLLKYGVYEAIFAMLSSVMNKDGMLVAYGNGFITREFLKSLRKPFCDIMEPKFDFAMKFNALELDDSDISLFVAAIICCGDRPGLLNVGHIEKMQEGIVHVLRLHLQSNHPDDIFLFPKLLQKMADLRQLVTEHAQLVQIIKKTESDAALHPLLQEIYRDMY

Oc1c(Cl)cccc1Cl
inactive: Potency [1] > 92 µM | Potency [2] > 92 µM | Potency [3] > 92 µM | Potency [4] > 92 µM | caspase-3 activation [5] 2.96% | outcome [6] | outcome [7] | outcome [8] | outcome [9] | outcome [10] | outcome [11] | Potency [12] | outcome [13] | Potency [14] | Potency [15] | Potency [16] | Potency [17] | max response [18] -1.21% | max response [19] -3.49% | Potency [20]

Oc1ccc(Cl)c(Cl)c1
inactive: Potency [1] > 92 µM | Potency [2] > 92 µM | Potency [3] > 92 µM | Potency [4] > 92 µM | caspase-3 activation [5] -1.55% | outcome [6] | outcome [7] | outcome [8] | outcome [9] | outcome [10] | outcome [11] | Potency [12] | outcome [13] | Potency [14] | Potency [15] | Potency [16] | Potency [17] | max response [18] -3.58% | max response [19] 7.88% | Potency [20]

CCOC(=O)C1OC1(C)c1ccccc1 (stereo not given)
inactive: Potency [1] > 92 µM | Potency [2] > 92 µM | Potency [3] > 92 µM | Potency [4] > 92 µM | caspase-3 activation [5] -2.16% | outcome [6] | outcome [7] | outcome [8] | outcome [9] | outcome [10] | outcome [11] | Potency [12] | outcome [13] | Potency [14] | Potency [15] | Potency [16] | Potency [17] | max response [18] 4.47% | max response [19] 7.29% | Potency [20]

Nc1cc(Cl)cc(Cl)c1
inactive: Potency [1] > 92 µM | Potency [2] > 92 µM | Potency [3] > 92 µM | Potency [4] > 92 µM | caspase-3 activation [5] -0.381% | outcome [6] | outcome [7] | outcome [8] | outcome [9] | outcome [10] | outcome [11] | Potency [12] | outcome [13] | Potency [14] | Potency [15] | Potency [16] | Potency [17] | max response [18] 0.393% | max response [19] 5.59% | Potency [20]

CN(C)N=O
inactive: Potency [1] > 92 µM | Potency [2] > 92 µM | Potency [3] > 92 µM | Potency [4] > 92 µM | caspase-3 activation [5] 0.809% | outcome [6] | outcome [7] | outcome [8] | outcome [9] | outcome [10] | outcome [11] | Potency [12] | outcome [13] | Potency [14] | Potency [15] | Potency [16] | Potency [17] | max response [18] 0.541% | max response [19] -0.309% | Potency [20]
